What all share (assay): Primary qHTS to identify gynecologic anti-cancer compounds using libraries of approved drugs and bioactive compounds (AID 1345084); note: nearly all actives have a fitted effect of over 55% in size
Holding throughout (conditions): Gynecologic cancer cell panel viability, ATPlite luminescence, 48 h; series mostly up to 57.5 µM
On the technique in general: qHTS replaces the single test concentration by a dilution series.

One experiment concerns PA-1. In outline: (§1)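 Cell viability after 48 h drug treatment, ATPlite luminescence readout; five doses.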
The next experiment deals with SKOV3. Put shortly: as §1
The next experiment relates to Tov-21-G. In outline: as §1
For a further experiment, the system named is Tov112D. In outline: as §1

Results filed as inconclusive are left out. A number with no mark means an inactive call. The source made the active and inactive calls. Calls come from the whole dose curve; as a rule, active = well fitted cell-killing curve with a large enough effect; inconclusive = small, poorly fitted or top-dose-only effect, or effect the other way; inactive = flat fitted curve, though single readings scatter.
% is set by controls: 0 for no effect and ±100 for the full control effect; potency is the fitted concentration of half-maximal effect.

Regarding `CN(C)CCc1c[nH]c2ccc(CN3CCN(C)S3(=O)=O)cc12`, the Potency entry with PA-1, with SKOV3, in the experiment with Tov-21-G and in the experiment with Tov112D was “inactive” in each case.

As to `CC(C)(O)[C@H]1O[C@H]2CC[C@@]3(C)[C@@](O)(CC[C@H]4Cc5c([nH]c6ccccc56)[C@@]43C)C2=CC1=O`, the Potency entry in the experiment on PA-1, in the experiment with SKOV3, in the experiment on Tov-21-G and in the experiment on Tov112D was “inactive” each time.

With `CN1C(=O)N(c2ccc(C#N)c(C(F)(F)F)c2)C(=O)[C@]1(CO)c1ccccc1`, the Potency entry in the experiment on PA-1, in the experiment with SKOV3, in the experiment on Tov-21-G and in the experiment with Tov112D was “inactive” in each case.

Consider `CCN1C[C@]2(COC)[C@H](O)C[C@H](OC)[C@]34[C@@H]5C[C@]6(O)[C@H](OC(=O)c7ccccc7)[C@@H]5[C@@](O)([C@H]([C@H](OC)[C@H]23)[C@@H]14)[C@@H](O)[C@@H]6OC`, for which the Potency entry in the experiment with PA-1, in the experiment with SKOV3, in the experiment with Tov-21-G and in the experiment on Tov112D was “inactive” each time.

Consider `C[C@@]1(C(=O)O)CC[C@]2(C)CC[C@]3(C)C4=CC(=O)c5cc(O)c(O)cc5[C@]4(C)CC[C@@]3(C)[C@@H]2C1`, for which the Potency result in the experiment with PA-1, in the experiment with SKOV3, in the experiment on Tov-21-G and with Tov112D was “inactive” throughout.

Take `N#C[C@@H](O[C@@H]1O[C@H](CO[C@@H]2O[C@H](CO)[C@@H](O)[C@H](O)[C@H]2O)[C@@H](O)[C@H](O)[C@H]1O)c1ccccc1`: the Potency entry with PA-1, in the experiment with SKOV3, in the experiment with Tov-21-G and with Tov112D was “inactive” each time.

Turning to `C/C=C(\C)C(=O)O[C@H]1[C@H](OC(C)=O)[C@]2(CO)[C@H](O)[C@H](O)[C@]3(C)C(=CCC4[C@@]5(C)CC[C@H](O[C@@H]6O[C@H](C(=O)O)[C@@H](O)[C@H](O[C@@H]7OC[C@H](O)[C@H](O[C@@H]8OC[C@H](O)[C@H](O)[C@H]8O)[C@H]7O)[C@H]6O[C@@H]6O[C@H](CO)[C@@H](O)[C@H](O)[C@H]6O)C(C)(C)C5CC[C@]43C)[C@@H]2CC1(C)C` (stereo partly drawn), the activity change, negative = cytotoxicity with PA-1 was -1.59% [at 6.55 µM]; in the experiment on SKOV3 it was 6.49% [at 6.55 µM]; with Tov-21-G, 19.4% [at 6.55 µM]; with Tov112D, 8.32% [at 6.55 µM].

In the case of `C[C@@](O)(COc1ccc(C#N)cc1)C(=O)Nc1ccc(C#N)c(C(F)(F)F)c1`, the Potency entry in the experiment with PA-1, in the experiment with SKOV3, in the experiment on Tov-21-G and in the experiment with Tov112D was “inactive” each time.

On to `C/C=C(\C)C(=O)OC1CC2C(C)(C)OC(=O)CC(OC(C)=O)C2(C)C2CC(OC(=O)C(C)C)C3(C)C(c4ccoc4)CC4OC43C12C` (stereo not drawn), for which the Potency entry in the experiment with PA-1, in the experiment on SKOV3, with Tov-21-G and in the experiment on Tov112D was “inactive” in each case.

For `CN[C@H]1[C@H](O)[C@H](O[C@@H]2[C@@H](O)[C@H](O[C@H]3O[C@H]([C@H](C)O)[C@@H](O)[C@H](O)[C@H]3N)[C@@H](N)C[C@H]2N)OC[C@@]1(C)O`, the Potency result in the experiment with PA-1, in the experiment on SKOV3, in the experiment on Tov-21-G and in the experiment on Tov112D was “inactive” throughout.

For the compound `C[C@@H]1C(=O)O[C@H]2[C@H](O)[C@@]34[C@@H]5OC(=O)[C@@]3(O[C@@H]3OC(=O)[C@@H](O)[C@@]34[C@H](C(C)(C)C)[C@H]5O)[C@@]12O`, the Potency entry in the experiment with PA-1, with SKOV3, in the experiment on Tov-21-G and with Tov112D was “inactive” in each case.

`CCOc1ccccc1-n1c(C(C)N2CCN(C(=O)COc3ccc(Cl)cc3)CC2)nc2ccccc2c1=O` (stereo not drawn): the Potency result in the experiment with PA-1 and in the experiment on SKOV3 was “inactive” throughout. In addition, the Potency in the experiment with Tov-21-G was 6310 nM (active).

Turning to `CC12CCC3C(CCC4(O)CC(O)CCC34C=O)C1(O)CCC2C1=CC(=O)OC1` (stereo not drawn), the Potency was 1120 nM (active) with PA-1, 1580 nM (active) with SKOV3, 708 nM (active) with Tov-21-G and 355 nM (active) in the experiment with Tov112D.

Turning to `C=C(C)[C@H]1O[C@H]2CC[C@@]3(C)[C@@](O)(CC[C@H]4[C@@H]5OC(C)(C)[C@H]6C[C@@H]7C(=C)Cc8c(Cl)cc9[nH]c(c5c9c8[C@@]76O)[C@@]43C)[C@]23O[C@@H]3[C@H]1O`, the Potency entry with PA-1, with SKOV3, with Tov-21-G and with Tov112D was “inactive” throughout.

As for `COC1CC(O[C@H]2CC[C@]3(C=O)C4CC[C@]5(C)[C@@H](C6=CC(=O)OC6)CC[C@]5(O)[C@@H]4CC[C@]3(O)C2)OC(C)C1O[C@@H]1O[C@H](CO)[C@@H](O)[C@H](O)[C@H]1O` (stereo partly drawn), the Potency in the experiment with PA-1 was 316 nM (active); in the experiment on SKOV3 it was 447 nM (active); with Tov-21-G, 141 nM (active); with Tov112D it was 100 nM (active).

As for `CN1[C@@H]2CC[C@H]1CC(OC(=O)C1C=Nc3ccccc31)C2` (stereo partly drawn), the Potency result with PA-1, in the experiment on SKOV3, in the experiment with Tov-21-G and with Tov112D was “inactive” throughout.

As to `COC1CC(OC2CCC3(C=O)C(CCC4C3CCC3(C)C(C5=CC(=O)OC5)CCC43O)C2)OC(C)C1OC1OC(CO)C(O)C(O)C1O` (stereo not drawn), the Potency in the experiment on PA-1 was 501 nM (active); with SKOV3 it was 355 nM (active); with Tov-21-G it was 199 nM (active); in the experiment on Tov112D it was 100 nM (active).

With `COC1=CC(=O)O[C@@H](CCc2ccccc2)C1`, the Potency result with PA-1, in the experiment on SKOV3, in the experiment on Tov-21-G and in the experiment with Tov112D was “inactive” each time.

As to `CCCCCCn1c(=O)c(C(=O)Nc2ccc(C(=O)OCCC)cc2)c(O)c2ccccc21`, the activity change, negative = cytotoxicity was 1.75% [at 11.6 µM] with PA-1, -0.233% [at 11.6 µM] with SKOV3, 0.105% [at 11.6 µM] with Tov-21-G and 27% [at 11.6 µM] in the experiment on Tov112D.

For the compound `C=C[C@H]1[C@H](O[C@@H]2O[C@H](CO)[C@@H](O)[C@H](O)[C@H]2O)OC=C2C(=O)OCC[C@H]21`, the Potency result in the experiment with PA-1, in the experiment on SKOV3, with Tov-21-G and in the experiment on Tov112D was “inactive” each time.

Turning to `COc1cc(C(=O)O[C@H]2[C@@H]3C=CO[C@@H](O[C@@H]4O[C@H](CO)[C@@H](O)[C@H](O)[C@H]4O)[C@@H]3[C@@]3(CO)O[C@@H]23)ccc1O`, the Potency entry in the experiment on PA-1, in the experiment on SKOV3, in the experiment on Tov-21-G and with Tov112D was “inactive” throughout.

(Values after PubChem BioAssay (NCATS).)
